GRK2 inh: compounds blocking aptamer binding on GRK2 – biochemical, human GRK2, bead flow cytometry, HTS, primary screen. inhibition of aptamer binding, % at 10 µM. 330,000 compounds, 0.59% hits. AID 488847, 2010. Beta-adrenergic receptor kinase 1 (Homo sapiens), P25098. FAM-aptamer displacement from GRK2;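 active = inhibition of aptamer binding above 40%, roughly 3 SD of noise, on plates passing a quality check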;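 also: median bead fluorescence of bound FAM aptamer so fluorescent compounds give negative values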
Target sequence (P25098 whole entry, looked up): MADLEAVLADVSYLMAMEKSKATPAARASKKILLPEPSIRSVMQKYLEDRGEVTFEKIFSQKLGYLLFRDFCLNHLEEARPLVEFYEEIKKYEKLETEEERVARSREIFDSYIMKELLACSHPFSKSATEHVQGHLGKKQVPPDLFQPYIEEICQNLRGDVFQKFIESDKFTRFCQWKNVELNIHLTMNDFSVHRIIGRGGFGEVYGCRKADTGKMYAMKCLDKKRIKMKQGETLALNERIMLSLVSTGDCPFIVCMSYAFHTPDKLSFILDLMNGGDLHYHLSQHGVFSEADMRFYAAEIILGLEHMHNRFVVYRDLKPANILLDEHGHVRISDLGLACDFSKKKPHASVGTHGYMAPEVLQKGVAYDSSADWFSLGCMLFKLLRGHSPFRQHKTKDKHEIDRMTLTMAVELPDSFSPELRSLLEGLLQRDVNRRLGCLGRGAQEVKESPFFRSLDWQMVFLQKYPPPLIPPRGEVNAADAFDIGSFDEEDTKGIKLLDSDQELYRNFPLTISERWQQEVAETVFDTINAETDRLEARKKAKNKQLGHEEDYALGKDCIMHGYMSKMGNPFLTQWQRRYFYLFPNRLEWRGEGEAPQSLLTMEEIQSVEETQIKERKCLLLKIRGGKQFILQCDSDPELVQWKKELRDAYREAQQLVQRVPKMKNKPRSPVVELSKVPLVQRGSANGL
Platelet DG rel: inhibitors of platelet dense granule secretion, primary screen, cell-based, MLPCN, human platelets. human platelet-rich plasma, SFLLRN dense granule ATP release, luminescence. inhibition, %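 (compounds screened at 7.5 µM in platelet-rich plasma)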. 300,000 compounds, 0.22% hits;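 active = mean replicate score, as percent of positive control, at or above 50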
MIN6 prolif-1: inducers of MIN6 beta-cell proliferation, primary screen, ATP luminescence, uHTS. MIN6 cells proliferation, ATPlite luminescence, 48 h; cells starved in 0.2% serum; 100% = growth in 10% serum. proliferation, % at 10 µM. 330,000 compounds, 0.29% hits. AID 2380, 2010;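 active = compounds whose signal lies at least 3.5 SD above the mean of all wells on their plate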;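 also: 0% = DMSO-treated cells in low-serum medium and 100% = 10% serum control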
NTR1 ag: agonists of human NTR1, primary screen, imaging, U2OS cells, beta-arrestin-GFP, high content | Neurotensin receptor type 1 (Homo sapiens), P30989 | NTR1-U2OS beta-arrestin-GFP spot imaging, agonist mode | activation, % at 20 µM | 330,000 compounds, 0.17% hits;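 active = activation at or above 40% of the spot to cytoplasm intensity ratio, with at least 20 cells analyzed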;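 also: 0% = DMSO without peptide and 100% = 100 nM NTR1 peptide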
MIN6 prolif-2: inducers of beta-cell proliferation in MIN6, confirmation, MIN6 cells, mouse; shares compounds with MIN6 prolif-1; ATPlite luminescence, 48 h; cells kept in 0.2% serum; scaled between 0.2% and 10% serum; proliferation increase, % at 50 µM; 920 tested, under 10 active; AID 463095, 2010;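 active = proliferation increase above 40% at any of the four tested concentrations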
Active calls of the source: *; x = not tested or not shown. Sampled rows, rich in hits. Any-hit rate of the full collection: about 1.2%.

SMILES	GRK2 inh	Platelet DG rel	MIN6 prolif-1	NTR1 ag	MIN6 prolif-2
CC(=O)NC(C)C(=O)OCC(=O)c1ccc(-c2ccccc2)cc1 (configuration not stated)	0	1	0	-1	x
O=C(COC(=O)c1c[nH]c(=O)[nH]c1=O)Nc1ccccc1F	0	22	-3	-1	x
O=C(NC1CCCC1)C(c1ccncc1)N(Cc1ccccc1)C(=O)Cc1cccs1 (configuration not stated)	1	3	2	1	x
COc1ccccc1CNC(=O)C1CCC(CNS(=O)(=O)c2ccc(F)cc2)CC1 (configuration not stated)	0	4	-2	2	x
Cc1ccc(N(CC(=O)NCc2ccccn2)S(=O)(=O)c2ccccc2)cc1C	1	-1	9.0*	-2	2
COc1cccc(/C=N/NC(=O)c2cc3cc([N+](=O)[O-])ccc3s2)c1O	87*	5	x	x	x
CC(C)Cn1nc(NC(=O)c2ccco2)c2cc3ccccc3nc21	1	-2	6.8*	3	-2
Cc1ccccc1-c1nc(CN2CCN(C(=O)c3ccco3)CC2)c(C)o1	0	3	8.9*	0	-5
COc1ccc(-c2nc3c(c(SCC(=O)N4CCCC4)n2)COC(C)(C)C3)cc1	2	7	11*	0	-5
O=C(Nc1ncccn1)c1ccc(Cl)c([N+](=O)[O-])c1	1	3	1	-1	x
CCOC(=O)C1CCN(C(=O)CC(NS(=O)(=O)c2ccc(OC)cc2)C(C)C)CC1 (configuration not stated)	0	-14	6.2*	2	2
COc1cccc2sc3cc(C#CC4(O)CCCCC4)ccc3c(=O)c12	1	x	-6	34	x
O=C(CN1C(=O)/C(=C/c2ccc(F)cc2)SC1=S)NC1CCS(=O)(=O)C1 (configuration not stated)	0	-1	-1	0	x
CCN1CCN(S(=O)(=O)c2ccc(OC)c(NC(=O)c3ccccc3F)c2)CC1	0	-1	1	0	x
COc1cccc2c1c(NC(=O)Nc1ccc(F)cc1F)nn2C	0	-8	6.8*	3	-3
CCCCN(C(=O)c1ccc(S(=O)(=O)N2CCC(C)CC2)cc1)C1CCS(=O)(=O)C1 (configuration not stated)	1	2	0	1	x
CCC(C)(C(=O)NC1CCCC1)N(Cc1ccco1)C(=O)c1ccc2c(c1)OCO2 (configuration not stated)	0	-3	8.7*	1	-4
Cc1nn(-c2ccccc2)c(N2CCCC2)c1/C=N/NC(=O)c1cc2ccccc2cc1O	66*	-3	-6	33	x
Cc1cc(C)nc(NC(=NCCc2c[nH]c3ccccc23)NC(=O)c2ccco2)n1	0	11	12*	19	-5
CN1C(=O)c2cccc3c(Cl)ccc(c23)C1=O	2	-2	6.9*	3	-1
CC1Cc2ccccc2N1CC(=O)N(C)c1c(N)n(Cc2ccccc2)c(=O)[nH]c1=O (configuration not stated)	0	x	0	-1	x
CC(=O)Nc1ccc(S(=O)(=O)NNC(=O)c2ccc3c(c2)OCO3)cc1	0	-8	-1	1	x
COC(=O)c1c(NC(=O)COC(=O)[C@@H](NS(=O)(=O)c2cccc(Cl)c2)C(C)C)sc2c1CCC2	0	9	-4	8	x
COc1nc(N(C)C)nc(N(C#N)S(=O)(=O)c2ccc(C)cc2)n1	3	-7	5.8*	-1	1
COc1cccc(NC(=O)COc2ccc(S(=O)(=O)NC(C)C)cc2)c1	0	x	-1	2	x
SMILES	GRK2 inh	Platelet DG rel	MIN6 prolif-1	NTR1 ag	MIN6 prolif-2
Cc1ccc(N=C2SC(C(=O)NCCc3ccccc3)CC(=O)N2C)cc1C (configuration not stated)	1	3	0	0	x
Cc1ccc(C(=O)OCC(=O)Nc2sccc2C(N)=O)cc1NC(=O)c1ccco1	6	-42	6.1*	7	3
COc1ccc(NS(=O)(=O)c2ccc3oc(SC)nc3c2)cc1	1	-5	5	1	x
COc1ccc(N2CCN(S(=O)(=O)c3ccc4oc(=O)ccc4c3)CC2)cc1	0	-18	7	-3	x
Cc1[nH]c(=O)[nH]c(=O)c1S(=O)(=O)Nc1cccc(C(F)(F)F)c1	0	1	-1	0	x
Fc1ccc(-n2c(-c3ccc4ccccc4n3)n[nH]c2=S)cc1	0	6	7.9*	5	-1
Cc1cc(NC(=O)CCC(=O)N(Cc2cccs2)C(C)(C)C(=O)NC2CCCCC2)no1	1	-16	6.2*	0	-1
CN(CC(=O)Nc1c(Cl)cccc1Cl)C(=O)CCNS(=O)(=O)c1ccccc1C(F)(F)F	2	3	12*	-2	0
CCOC(=O)c1c(S(=O)(=O)NCCc2ccccc2)c(C)n(C)c1C	2	-1	12*	1	-5
COc1ccccc1N(C(=O)CNC(=O)c1ccco1)C(C(=O)NCC1CCCO1)c1ccccc1 (configuration not stated)	0	-5	0	0	x
O=C(c1cccc2ccccc12)n1nnc2ccccc21	1	-3	10*	-7	-6
CCn1nc(NC(=O)c2ccco2)c2cc3ccccc3nc21	1	13	2	0	x
CCOC(=O)C1=C(C)NC(C)=C(C(=O)OCC)C1C	0	-1	1	-1	x
CN(CC(=O)NC1(C)CCS(=O)(=O)C1)S(=O)(=O)c1ccc(Cl)cc1 (configuration not stated)	5	-3	-2	0	x
COCC(=O)NCc1ccc2c(c1)cc(C)n2C	20	-3	-3	1	x
Cn1nc(OCC(=O)O)cc1C(F)(F)F	0	2	6.3*	0	7
Cc1cccc(NC(=O)CCNS(=O)(=O)c2cc(Br)cnc2N)c1C	0	4	0	0	x
Cc1cccn2c(=O)c(/C=C(\C#N)C(N)=O)c(N3CCN(c4ccccc4)CC3)nc12	2	8	6.9*	5	-6
Cn1c(=O)c2c(ncn2CC(=O)NC2CCCCC2)n(C)c1=O	0	25	11*	0	-3
Cn1c(=N)n(CC(=O)O)c2ccccc21	0	-6	5.8*	1	0
O=C(Cc1ccccc1F)Nc1cc(S(=O)(=O)N2CCCC2)ccc1Cl	2	x	0	2	x
COc1ccccc1N(CC(O)CN1CCOCC1)S(=O)(=O)c1ccccc1 (configuration not stated)	2	0	19*	0	0
COc1ccc(-c2n[nH]c(=S)n2C2CCCCC2)cc1	0	-2	7.6*	0	-4
CC1(C(=O)NNC(=O)c2ccc([N+](=O)[O-])cc2)CC1(Br)Br (configuration not stated)	0	-2	-3	0	x
CCOc1ccc(N(CC(=O)N2CCN(C(=O)CN(c3ccc(OCC)cc3)S(C)(=O)=O)CC2)S(C)(=O)=O)cc1	0	0	-3	1	x
